The whole screen tested about 16,000 compounds, of which about 5,100 (32%) were called active. Not shown: some 25% with an inconclusive outcome. The list shows a part of the results. Values without a mark were called inactive. Calls come from the whole dose curve; as a rule, active = well fitted curve in the direction sought with a large enough effect; inconclusive = small, poorly fitted or top-dose-only effect, or effect the other way; inactive = no such curve, though single readings can be large or run the other way.
% is set by controls: 0 for no effect and ±100 for the full control effect.

The target of this test is Cytochrome P450 3A4 (Homo sapiens) (UniProt P08684). Kind of test: Cytochrome panel assay with activity outcomes. Conditions: recombinant CYP, pro-luciferin dealkylation, luminescence, p450-cyp3a4; series mostly up to 57.1 µM.
Cytochrome P450 3A4 (Homo sapiens), sequence (P08684 whole entry, looked up): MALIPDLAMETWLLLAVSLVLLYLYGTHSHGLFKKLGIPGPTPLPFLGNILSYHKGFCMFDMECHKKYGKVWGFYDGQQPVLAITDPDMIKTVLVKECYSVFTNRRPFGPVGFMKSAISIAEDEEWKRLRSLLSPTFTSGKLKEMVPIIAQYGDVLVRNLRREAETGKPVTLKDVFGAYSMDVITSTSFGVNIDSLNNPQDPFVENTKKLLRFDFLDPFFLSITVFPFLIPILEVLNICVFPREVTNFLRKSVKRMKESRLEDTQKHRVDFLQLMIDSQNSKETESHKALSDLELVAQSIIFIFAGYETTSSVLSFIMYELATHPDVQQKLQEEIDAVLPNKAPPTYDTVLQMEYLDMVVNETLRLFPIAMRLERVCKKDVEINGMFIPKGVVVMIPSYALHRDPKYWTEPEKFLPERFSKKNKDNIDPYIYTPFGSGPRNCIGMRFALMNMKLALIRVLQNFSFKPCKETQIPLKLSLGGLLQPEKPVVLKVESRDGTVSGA
As for `CCC(=O)c1ccc(OCC(O)CN(CCc2ccccc2)Cc2ccccc2)cc1` (stereo not drawn), the AC50 entry is “inactive”.
The same measure, in the same setting: the value for `CN(C)C(=O)c1ccc(-c2cncnc2NCCN2CCOCC2)cc1` was 15.8 µM (active); that for `O=C(Oc1cccc(Br)c1)c1cccnc1` was “inactive”; that for `CCCS(=O)(=O)N1CCCC(C(=O)NCC2CCCO2)C1` (stereo not drawn) was “inactive”.
Consider `O=C(N1CCOCC1)N1CCN(c2ccccc2)CC1`, for which the activity, negative = inhibition was -14.3% [at 11.4 µM].
`O=C(NCc1ccccc1)c1cccc(COc2cccc(Cl)c2)c1`: the activity, negative = inhibition is -29.3% [at 11.4 µM].
`CCOc1cc(-c2noc(N)c2C#N)cc(OCC)c1OCC`: the AC50 is 0.2 µM (active).
As to `C[C@]1(c2ccccc2)OC(C(=O)O)=CC1=O`, the AC50 entry was “inactive”.
The same measure, in the same setting: then `O=C(c1csnn1)N1CCC[C@@]2(CCN(Cc3nccs3)C2)C1`, with 15.8 µM (active).
As for `COC(=O)c1c(NC(C)=O)sc(Cc2ccccc2)c1C`, the AC50 was 14.1 µM (active).
As for `Cc1ccc([C@@]2(C)CC/C(=N/N=C3\CC[C@](C)(c4ccc(C)c(C)c4)c4cc(C)c(C)cc43)c3cc(C)c(C)cc32)cc1C`, the activity, negative = inhibition was -0.566% [at 11.4 µM].
As to `CCOC(=O)C1CCCN(C(=O)c2cc3nc(-c4ccc5c(c4)OCO5)cc(C(F)(F)F)n3n2)C1` (stereo not drawn), the half-maximal activity concentration (AC50) is 3.98 µM (active).
With `C[C@@H](O)[C@H]1C(=O)N2C(C(=O)O)=C(S[C@@H]3CN[C@H](C(=O)N(C)C)C3)[C@H](C)[C@H]12`, the activity, negative = inhibition was -19.2% [at 25.6 µM].
As to `CC[C@H]1CN(C)[C@H]2Cc3c([nH]c4ccccc34)C(=O)C[C@H]1[C@H]2C(=O)OC`, the activity, negative = inhibition was -21.4% [at 11.4 µM].
As to `O=C1C=C(c2cccs2)CC(c2cccs2)C1n1cnc([N+](=O)[O-])c1` (stereo not drawn), the AC50 result is “inactive”.
For `COc1ccc2[nH]cc(CCNc3ncncc3-c3ccccc3OC)c2c1`, the AC50 was 0.126 µM (active).
With `O=C(N/N=C\c1ccc2c(c1)CCC2)c1ccccc1O`, the activity, negative = inhibition was -19.2% [at 11.4 µM].
Take `O=C1CSC(c2ccccc2F)N1c1cc(Cl)ccc1O` (stereo not drawn): the AC50 was 25.1 µM (active).
`CNc1ncnc2c1ncn2[C@@H]1O[C@H](CO)[C@@H](O)[C@@H]1O`: the AC50 result is “inactive”.
For `CCN1C(=O)C(CC(=O)Nc2ccc(OC)cc2)N(Cc2cccs2)C1=S` (stereo not drawn), the AC50 is 3.98 µM (active).
As to `COC(=O)Cn1cc(/C=N/NC(=O)c2ccc(C#N)cc2F)c2ccccc21`, the activity, negative = inhibition was -10.5% [at 2.29 µM].
With `Cc1cc(C(=O)C(=O)NC(C)C)c(C)n1-c1ccc([N+](=O)[O-])cc1`, the AC50 result is “inactive”.
For `CCOC(=O)Cc1cc(=O)n2[nH]c(C)c(C#N)c2n1`, the AC50 result is “inactive”.
Turning to `NC(=O)Nc1n[nH]c(-c2ccccc2)n1`, the activity, negative = inhibition is -3.37% [at 11.4 µM].
`O=C1C(=O)c2ccccc2C(O)=C1C(CCc1ccccc1)C1=C(O)c2ccccc2C(=O)C1=O`: the activity, negative = inhibition is -5.65% [at 11.4 µM].
Consider `COc1ccccc1C1/C(=C(/O)c2ccccc2)C(=O)C(=O)N1CCO` (stereo not drawn), for which the AC50 result was “inactive”.
On the same count and under the same terms, the value for `Cc1nc2cnc(N3CCOCC3)nc2n(C)c1=O` was “inactive”.
`COc1ccccc1CN1CCC2(CC1)CCN(S(=O)(=O)c1ccccc1)CC2`: the AC50 entry was “inactive”.
As to `CN(C)CCCN=c1c2ccccc2n(C)c2[nH]c(=O)n(C)c(=O)c12`, the activity, negative = inhibition is 2.56% [at 11.4 µM].
Take `COc1ccccc1OCCn1cc(C(=O)c2ccco2)c2ccccc21`: the AC50 was 3.98 µM (active).
In the case of `CC(C)c1ccc(NC(=O)N(CCc2nc3ccccc3[nH]2)C2CCCC2)cc1`, the activity, negative = inhibition was -18.7% [at 2.29 µM].
On to `COc1ccccc1/C=N/NC(=O)CC(=O)Nc1ccc(Cl)c(Cl)c1`, for which the AC50 was 7.94 µM (active).
Consider `COc1ccc(C(=O)N/N=C(\C)Cn2nc([N+](=O)[O-])cc2C)cc1`, for which the activity, negative = inhibition was -3.05% [at 2.29 µM].
Turning to `COC(=O)[C@@]1(Cc2ccc(F)cc2)[C@H]2c3cc(C(=O)N4CCCC4)n(CCc4c[nH]c5ccccc45)c3C[C@H]2CN1C(=O)c1ccccc1`, the AC50 was 1 µM (active).
As to `CO[C@H]1COC(=O)[C@H](C)NC(=O)C/C=C\[C@@H](C)[C@H](OC)COC(=O)[C@@H](OCc2ccccc2)/C=C\[C@@H]1C`, the activity, negative = inhibition was -29.2% [at 11.4 µM].
On to `O=C(N/N=C/c1ccco1)c1ccc(Br)o1`, for which the AC50 entry was “inactive”.
Turning to `Cc1ccc(CNC(=O)C2(NC(=O)Nc3ccc(C)cc3)CCCCC2)cc1`, the AC50 is 2.51 µM (active).
Regarding `COc1ccc2c(c1)c(CC(=O)O)c(C)n2C(=O)c1ccc(Cl)cc1`, the AC50 entry is “inactive”.
With `c1csc(CNc2nc(-c3ccc4c(c3)OCO4)nc3ccccc23)c1`, the AC50 is 1 µM (active).
Regarding `CC1(C)Cc2c(sc3nc(-c4ccccc4)n(N)c(=O)c23)CO1`, the AC50 entry was “inactive”.
Turning to `CCC/C=C(\CCC)C(NP(=O)(c1ccccc1)c1ccccc1)c1ccc(C(F)(F)F)cc1` (stereo not drawn), the AC50 is 3.16 µM (active).
In the case of `CC1CCN(C(=O)CSc2nc3cccnc3n2C)CC1`, the AC50 result is “inactive”.
For `COCCNC(=O)COc1ccc(Oc2ccccc2)cc1`, the AC50 entry was “inactive”.
Take `CC1=C/C(=C(/c2ccc(O)c(C)c2)c2ccccc2C(=O)O)C=CC1=O`: the AC50 was 1.58 µM (active).
`COC(=O)c1c(NC(=O)C(C)(C)C)sc2c1C(C(=O)OC)CC2` (stereo not drawn): the AC50 entry is “inactive”.
For the compound `O=C(Nc1ccc2oc(-c3ccccc3F)nc2c1)c1ccc2c(c1)OCCO2`, the concentration at half-maximal activity (AC50) is 3.16 µM (active).
Turning to `CCOc1ccc(-c2cc(CCCC(=O)Nc3cc(OC)ccc3OC)no2)cc1`, the AC50 is 3.55 µM (active).
Still for that read-out and setting: the value for `CC(C)(C)CNC(CO)C12CC3CC(CC(C3)C1)C2` (stereo not drawn) was “inactive”.
For the compound `Cc1cccc(CNc2cc(-c3ccccc3CN(C)C)ncn2)c1`, the AC50 was 15.8 µM (active).
On the same count and under the same terms, the value for `COCCn1c(=O)c(-c2ccccc2)nc2cnc(Nc3cccc(OC)c3)nc21` was “inactive”.
For `O=C1c2ccccc2S(=O)(=O)N1CCCCN1CCN(c2ncccn2)CC1`, the AC50 result was “inactive”.
With `CNc1c2c(nn1C)CCCC2`, the AC50 result was “inactive”.
`S=c1[nH]nc(CCc2ccccc2)n1Cc1ccccc1`: the AC50 was 7.94 µM (active).
`CNc1nc(Cl)nc(NC(C)(C)C)n1`: the AC50 result was “inactive”.
For `Cc1nc2cncnc2n(C2CC2)c1=O`, the AC50 is 15.8 µM (active).
Turning to `Cn1c(=O)c(-c2cc(F)cc(F)c2)nc2cnc(N3CCOCC3)nc21`, the AC50 entry was “inactive”.
For the compound `NC(=O)c1ccccc1-c1nc(-n2ccnc2)c2ccccc2n1`, the AC50 is 3.98 µM (active).
Consider `O=C(NC1CCCCC1)C(c1cccs1)N(Cc1cccs1)C(=O)c1ccco1` (stereo not drawn), for which the AC50 was 3.16 µM (active).
Consider `COc1cccc(-c2cc(N(C)Cc3ccco3)ncn2)c1`, for which the half-maximal activity concentration (AC50) is 25.1 µM (active).
Consider `Cc1cnc(CNc2nc(-c3ccccc3C(F)(F)F)nc3ccccc23)cn1`, for which the concentration at half-maximal activity (AC50) is 5.01 µM (active).
For the compound `Cc1nc2sc(C#N)c(N)c2c2c1CCCC2`, the AC50 was 14.1 µM (active).
With `Clc1ccccc1-c1nc(N/N=C/c2cccnc2)c2ccccc2n1`, the AC50 was 1.41 µM (active).
The same measure, in the same setting: then `CC(=O)Nc1ccc2c(c1)OCCO2`, with “inactive”; and `Brc1ccc(C2=Nn3c(nnc3-c3cccnc3)SC2)s1`, with 3.55 µM (active).
As to `N#CCCn1c(=O)cnc2cnc(Oc3ccccc3)nc21`, the AC50 entry was “inactive”.
For `COC(=O)C1=C(C)N=C2SC(C)C(=O)N2C1/C=C/c1ccccc1` (stereo not drawn), the AC50 is 12.6 µM (active).
As for `CCOC(=O)c1[nH]c2cc3c(cc2c1NC(=O)CN1CCC2(CC1)OCCO2)OCO3`, the AC50 entry is “inactive”.
Regarding `CCOc1cc(C2CC(=O)c3c(ccc4ccccc34)N2)ccc1O` (stereo not drawn), the concentration at half-maximal activity (AC50) is 10 µM (active).
Still for that read-out and setting: then `CCSc1nc2c(c(=O)[nH]1)C(c1ccccn1)C1=C(CC(C)(C)CC1=O)N2` (stereo not drawn), with “inactive”.
On to `COc1ccc2[nH]c3c(c2c1)CN(C)CC3`, for which the AC50 result was “inactive”.
With `Cc1ccc(OCCCN2C(=O)C(=O)c3cccc(C)c32)cc1`, the AC50 was 15.8 µM (active).
Still for that read-out and setting: then `CCCCCCCCOC1OC(CO)C(O)C(O)C1NC(C)=O` (stereo not drawn), with “inactive”; and `CC(C)(Oc1ccc([C@@H]2CC2(Cl)Cl)cc1)C(=O)O`, with “inactive”; and `O=C(Nc1cccn(Cc2ccc(F)cc2)c1=O)NC1CCCCC1`, with 15.8 µM (active).
Regarding `Nc1cc(C(=O)O)[nH]c(=O)n1`, the activity, negative = inhibition is -11.2% [at 11.4 µM].
Turning to `COc1cccc(N(C(=O)Cn2nnc(-c3ccc(C)cc3)n2)C(C(=O)NC(C)(C)C)c2c[nH]c3ccccc23)c1` (stereo not drawn), the AC50 is 2.82 µM (active).
`COc1ccc2c(Cl)c(-c3nnco3)sc2c1`: the AC50 is 7.08 µM (active).
Consider `CO[C@@H]1COC(=O)[C@H](C)NC(=O)C/C=C\[C@@H](C)[C@@H](NS(=O)(=O)c2ccc(C)cc2)COC(=O)C/C=C\[C@@H]1C`, for which the activity, negative = inhibition is 5.93% [at 11.4 µM].
Regarding `Cc1nn(Cc2c(F)c(F)c(F)c(F)c2F)c(C)c1NC(=O)c1cccc(COc2ccc(Cl)cc2)c1`, the activity, negative = inhibition was -20.6% [at 2.29 µM].
The same measure, in the same setting: then `O=C(Nc1cnn(Cc2ccc(Cl)cc2)c1)c1ccc([N+](=O)[O-])cc1`, with -0.424% [at 2.29 µM]; and `CN(C)CCNc1ccccn1`, with -5.4% [at 11.4 µM].
Regarding `COc1cc(OC)c(C2N(c3cc(C)on3)C(=O)C3CCCN32)cc1OC` (stereo not drawn), the AC50 entry is “inactive”.
The same measure, in the same setting: then `CCOc1nnc(C)c2c(C)n(-c3ccc(Cl)cc3)nc12`, with “inactive”; and `CN(C)c1ccc(-c2cc(N(C)Cc3ccco3)ncn2)cc1`, with 12.6 µM (active); and `CCCNS(=O)(=O)c1ccc(OCC(=O)OC)cc1`, with “inactive”.
`CCC1(C)Nc2ccccc2C(=O)N1O` (stereo not drawn): the AC50 result is “inactive”.
With `COc1ccc(S(=O)(=O)N/N=C(/C)c2cccc(NC(=O)c3ccccc3Cl)c2)cc1`, the AC50 was 2.24 µM (active).
On to `CCCc1cc2c(=O)c(-c3ccc4c(c3)OCCO4)coc2cc1OC(=O)c1ccco1`, for which the activity, negative = inhibition is 9.62% [at 2.29 µM].
As for `COC(=O)CNC(=O)CN1C(=O)N(c2ccc(Cl)cc2)C(N(O)C(=O)Nc2ccc(Cl)cc2)C1(C)C` (stereo not drawn), the AC50 was 4.47 µM (active).
Consider `O=c1nc(-c2ccccc2)cc(C(F)(F)F)[nH]1`, for which the AC50 result was “inactive”.
Take `CC(C)(C)c1c2c(c(C(C)(C)C)c3c1OCN(Cc1ccccc1)C3)OCN(Cc1ccccc1)C2`: the activity, negative = inhibition is 5.7% [at 11.4 µM].
For `CN(C)c1nc(NCc2ccccc2)nc(N/N=C/c2ccc(Cl)cc2Cl)n1`, the half-maximal activity concentration (AC50) was 2.24 µM (active).
Take `COC(=O)C1=C(C)NC(C)=C([N+](=O)[O-])[C@@H]1c1ccccc1C(F)(F)F`: the AC50 was 12.6 µM (active).

(Values after PubChem BioAssay AID1851 (National Center for Advancing Translational Sciences (NCATS), 2009).)
